Laboratory results taken from PubChem BioAssay (NCI).
About 83,000 compounds went through this panel and 20% of them were active in at least one assay; those are over-represented in the sample as a whole.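 Note: values are percent growth. 100 is the growth of untreated cells, values between 100 and 0 indicate rising inhibition; between -100 and 0 indicates cell death.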 Unmarked numbers belong to inactive results. Active and inactive are the calls of the source. How the source made its calls: active means growth percent below 10; inactive means the rest.

Columns and labels:
Assay in all cases: NCI-60 one-dose screen, 48 h (100 = growth as untreated, 0 = no growth, -100 = all killed)
Details in all cases: 10 µM unless noted
SR leukemia = test system: SR leukemia
RPMI-8226 leukemia = test system: RPMI-8226 leukemia
OVCAR-8 ovarian = test system: OVCAR-8 ovarian
OVCAR-5 ovarian = test system: OVCAR-5 ovarian
SK-OV-3 ovarian = test system: SK-OV-3 ovarian
IGROV1 ovarian = test system: IGROV1 ovarian
OVCAR-3 ovarian = test system: OVCAR-3 ovarian
HS 578T breast = test system: HS 578T breast
NCI/ADR-RES ovarian = test system: NCI/ADR-RES ovarian
OVCAR-4 ovarian = test system: OVCAR-4 ovarian

Compound | growth (SR leukemia) | growth (RPMI-8226 leukemia) | growth (OVCAR-8 ovarian) | growth (OVCAR-5 ovarian) | growth (SK-OV-3 ovarian) | growth (IGROV1 ovarian) | growth (OVCAR-3 ovarian) | growth (HS 578T breast) | growth (NCI/ADR-RES ovarian) | growth (OVCAR-4 ovarian)
O=C(Nc1ccc(N2CCCCC2)c(Cl)c1)c1ccc(Br)o1 | 40.8% | 55.7% | 59% | 114% | 107% | 75.1% | 43.6% | 72.8% | 68% | 
C[C@]12CCC(=O)C[C@H]1CC[C@@H]1[C@@H]2CC[C@@]2(C)[C@H]1CC[C@]2(O)C(=O)CO | 106% | 103% | 108% | 92.3% | 105% | 103% | 115% | 99.1% | 107% | 
O=C(/C=C/C12c3ccccc3C(c3ccccc31)C1C(=O)N(c3ccccc3)C(=O)C12)c1ccc(Cl)cc1 (stereo unspecified) | 16.9% | 4.68% (active) | 30.7% | 8.5% (active) |  | 10.4% | -53.9% (active) | 14.1% | 18.1% | 
Cc1cc(-c2ccccc2)cc(SC#N)[n+]1[O-] | 8.25% (active) | 19.2% | 31.7% | 75.4% | 45.1% | 35.3% | 39.6% | 80.1% |  | 
CCOc1ccc(-c2nc3ccc(-c4nc5ccc(N6CCN(C)CC6)cc5[nH]4)cc3[nH]2)cc1OCC | 8.73% (active) | 45.8% |  | 44.4% |  | 50.5% | -13.3% (active) | 11.1% | 104% | 7.29% (active)
OC(COc1cccc2ccccc12)CN1CCN(c2ccccc2)CC1 (stereo unspecified) | 130% |  | 100% | 102% | 93.7% | 122% | 105% | 107% | 98% | 91.9%
COc1ccc(/C=C2\COc3ccc(O)cc3C2=O)cc1OC | 1.44% (active) |  | 46.4% | 86.8% | 93.1% | 89.5% | 28.4% | 80.4% | 98.4% | 92.8%
COc1ccc(/C(C)=C(\c2ccc(Cl)cc2)c2ccc(OCCN3CCCC3)cc2)cc1F | -22.6% (active) |  | 48.7% | 46.6% | 58.6% | 38.1% | 35.2% | 30% | 51.6% | 32.3%
CN(C)CCn1cc(-c2ccc3c(Nc4ccc(CC(=O)Nc5cccc(F)c5)cc4)ncnc3c2)cn1 | -20% [30 µM] (active) |  | -29.2% [30 µM] (active) | -91.8% [30 µM] (active) | -26.4% [30 µM] (active) | -65.3% [30 µM] (active) | -78% [30 µM] (active) | -48.7% [30 µM] (active) |  | -76.5% [30 µM] (active)
CC(C)OC(=O)NNC(=O)c1ccncc1 | 104% |  | 99.1% | 98.5% | 106% | 98% | 93.4% | 106% | 109% | 101%
CC(C)c1ccc(NC(=O)Cc2ccc(Nc3ncnc4cc(-c5cnn(CCN(C)C)c5)ccc34)cc2)cc1 | -49.1% [30 µM] (active) |  | -27.5% [30 µM] (active) | -98.9% [30 µM] (active) | -30.6% [30 µM] (active) | -69.7% [30 µM] (active) | -89.6% [30 µM] (active) | -60.6% [30 µM] (active) | 52.4% [30 µM] | -83.1% [30 µM] (active)
COc1ccc(-n2sc(=O)n(Cc3ccc(COC(=O)C(C)c4ccc(CC(C)C)cc4)cc3)c2=O)cc1 (stereo unspecified) | -27.4% (active) |  | 50.1% | 63.6% | 96.1% | 42.5% | -67.3% (active) | 77.8% | 76.7% | 18.3%
COc1ccc(/C(C)=C(\c2ccc(Cl)cc2)c2ccc(OCCN3CCCCC3)cc2)cc1F | -25.2% (active) |  | 59.5% | 51.5% | 63% | 46.2% | 51% | 35% |  | 29.1%
OCCCCc1nccc2c1[nH]c1ccccc12 | 140% |  | 102% | 98.4% | 112% | 81.9% | 105% | 106% |  | 89.6%
O=C1/C(=C/c2ccc([N+](=O)[O-])cc2)COc2ccc(O)c(O)c21 | -1.74% (active) |  | 14.2% | -68.6% (active) | 89.2% | -40% (active) | -88.2% (active) | 4.58% (active) | 11.1% | 6.56% (active)
Cc1nn(-c2ccccc2)c2c1C(c1ccc([N+](=O)[O-])cc1)C(C#N)=C(N)O2 (stereo unspecified) | 91.5% | 74.1% |  | 106% | 107% | 82.9% | 122% | 103% | 104% | 
O=C1c2cccc3c(-c4ccc(-c5nc6c7ccccc7c7ccccc7c6[nH]5)cc4)ccc(c23)C(=O)N1CCN1CCNCC1 | 5.99% (active) |  | 20.2% | 108% | 102% | 72.4% | 91.5% | 108% |  | -23.2% (active)
Cn1cc(-c2ccc3ncc(-c4ccc(CC(=O)Nc5cc(C(C)(C)C)nn5C)cc4)cc3c2)cn1 | 11.6% [30 µM] |  | 3.22% [30 µM] (active) | 46.2% [30 µM] | 12.6% [30 µM] | 7.76% [30 µM] (active) | 7.38% [30 µM] (active) | 27.8% [30 µM] | -8.5% [30 µM] (active) | -21.8% [30 µM] (active)
CCOC(=O)N1CCc2c(sc3c2C(=O)N[C@H](c2ccc(OC)cc2)N3)C1 | 87.7% |  | 89.2% | 108% | 65.4% | 107% | 102% | 98.7% |  | 102%
O=c1cc(-c2ccc(OCc3ccccc3)cc2)oc2c(I)c(OCc3ccccc3)cc(OCc3ccccc3)c12 | 94.3% | 108% |  | 103% |  | 100% | 104% | 88.3% | 101% | 100%
CC(=O)Nc1ccc(C(=O)/C=C/c2ccccc2)cc1 | 49.6% |  | 75.1% | 94.6% | 105% | 77% | 77.3% | 98.8% |  | 99.9%
CCOC(=O)c1cnn2c(-c3ccc(Cl)cc3)nc(NCc3ccccc3)nc12 | 44.5% |  | 30.5% | 100% | 112% | 64.8% | 29.9% | 79.5% | 26.3% | 5.61% (active)
C=C1C(=O)O[C@H]2[C@H]1CC/C(COC(=O)/C=C\C(=O)NCc1ccc(Cn3c(=O)sn(-c4ccc(C#N)cc4)c3=O)cc1)=C\CC[C@@]1(C)O[C@@H]21 | -37.6% (active) |  | -10.9% (active) | -83.9% (active) | 37.8% | -98.7% (active) | -90.1% (active) | -24.9% (active) | 0.213% (active) | -81.1% (active)
Clc1ccc(-c2nnc(Cn3ccnc3)o2)cc1 | 94.3% | 112% |  | 96.2% | 107% | 108% | 116% | 95.1% | 106% | 
CCC(O)(C(c1ccccc1)c1ccccn1)C(c1ccccc1)c1ccccn1 (stereo unspecified) | 83.8% |  | 106% | 96.4% | 94.8% | 101% | 102% | 131% | 109% | 107%
CCCCS(=O)(=O)Oc1ccc(-c2nc(C)c(C(=O)OCC)s2)cc1C=O | -14.3% (active) |  | 45.4% | 94.5% | 109% | 42.6% | 65% | 63.6% | 69% | 75.2%
O=C1/C(=C/c2ccccc2[N+](=O)[O-])COc2ccc(O)c(O)c21 | 3.56% (active) |  | 10.3% | -33% (active) | 40.8% | -6.14% (active) | -63.2% (active) | -0.42% (active) | 5.96% (active) | 2.9% (active)
Nc1ccc(-c2cc3c(Nc4ccc(OCc5cccc(F)c5)c(Cl)c4)ncnc3s2)cc1 | 14.5% |  | 63.1% | 77.9% | -2.32% (active) | 38.2% | 46.6% | 77% |  | 54.8%
CC(C)(C)N1CC(OC(N)=O)C1 | 128% |  | 84.9% | 110% | 113% | 110% | 120% | 116% |  | 101%
COc1ccc(OC)c(/C=C2\COc3ccc(O)c(O)c3C2=O)c1 | 7.03% (active) |  | 24.7% | 31.9% | 45.2% | 5.82% (active) | 1.23% (active) | 22% | 14.1% | 27.4%
